Data on five compounds can be found in PubChem BioAssay.

The nature of assay [1]: A549 cell viability effects, profiling panel, calcein-AM fluorescence, 48 h, basal (AID 1162). Note: test concentration not given here. To be noted: higher = more signal.
A short description of assay [2]: adipocyte viability effects, profiling panel, cell-based, 3T3-L1 adipocytes, calcein-AM fluorescence, 48 h, basal (AID 1163). Note: test concentration not given here. To be noted: 3T3-L1 adipocytes viability, higher = more signal.
Assay [3] is described as follows: HepG2 cell viability effects, profiling panel, calcein-AM fluorescence, 48 h, basal (AID 1164). Note: test concentration not given here. To be noted: higher = more signal.
The nature of assay [4]: MM1S cell viability effects, profiling panel, calcein-AM fluorescence, 48 h, basal (AID 1165).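 Note: viability of MM1S multiple myeloma cells under basal unstimulated conditions; test concentration not given here.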 To be noted: higher = more signal.
Assay [5] can be described thus: basal RPMI8226 viability, no added stimulus, profiling panel, cell-based, calcein-AM fluorescence, 48 h, PK04 Diversity Set (AID 1166).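 Note: cells grown under basal conditions without added stimulus; test concentration not given here.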 The settings on record: RPMI8226 myeloma viability, higher = more signal.
Assay [6] in a line: basal HepG2 mitochondrial membrane potential changes, profiling panel, cell-based, JC-1 fluorescence, 24 h, 100 nL compound (AID 1167). Note: test concentration not given here. To be noted: higher = more signal.
Assay [7] can be described thus: basal 3T3-L1 adipocyte mitochondrial potential changes, profiling panel, cell-based, JC-1 fluorescence, 3T3-L1 adipocytes, 24 h, 100 nL compound (AID 1168). Note: test concentration not given here. To be noted: JC-1 mitochondrial fluorescence, higher = more signal, called active from +8 up or from −8 down.
Assay [8] in a line: basal RPMI8226 mitochondrial membrane potential changes, profiling panel, cell-based, JC-1 fluorescence, 24 h, 100 nL compound (AID 1169). Note: test concentration not given here. The settings on record: RPMI8226 myeloma, JC-1 mitochondrial potential fluorescence, higher = more signal.
Assay [9] can be described thus: basal MM1S mitochondrial membrane potential changes, profiling panel, cell-based, JC-1 fluorescence, 24 h, 100 nL compound (AID 1170). Note: test concentration not given here. To be noted: higher = more signal.
Assay [10] can be described thus: A549 lung cancer cell viability effects, profiling panel, resazurin fluorescence, 24 h, PK04 Diversity Set (AID 1171). Note: test concentration not given here. To be noted: higher = more signal, called active from +8 up or from −8 down. (The colour change of resazurin is a common sign of viable cells or microbes.)
Assay [11] is described as follows: HepG2 liver cancer cell viability effects, profiling panel, resazurin fluorescence, 24 h, PK04 Diversity Set (AID 1172). Note: test concentration not given here. To be noted: higher = more signal.
Assay [12] in a line: basal S. cerevisiae growth modulation, no modifier, primary screen, OD600, strain BY4716, 24 h, basal condition (AID 1173). To be noted: OD600, 24 h, higher = more signal, called active from +8 up or from −8 down.
Assay [13] can be described thus: MM1S myeloma cell viability, profiling panel, resazurin fluorescence, basal, 24 h, PK04 Diversity Set (AID 1174).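 Note: MM1S multiple myeloma cell line; test concentration not given here.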 To be noted: higher = more signal, called active from +8 up or from −8 down.
In assay [14] the target is Dihydroorotate dehydrogenase (quinone), mitochondrial (Plasmodium falciparum (isolate 3D7)) (UniProt Q08210). Nature of the assay: PfDHODH enzyme inhibitors, primary screen, biochemical, C-terminal His tag, absorbance 600 nm (AID 1175).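 Note: recombinant parasite enzyme with a five histidine tag at its C terminus; test concentration not given here.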 The settings on record: DCIP absorbance 600 nm, higher = more signal, called active from +8 up or from −8 down.
The nature of assay [15]: P. aeruginosa biofilm formation inhibitors, primary screen, strain PAO1, LB-PBS medium, absorbance 600 nm (AID 1176). Note: test concentration not given here. The settings on record: P. aeruginosa PAO1 growth/biofilm, A600, 12 h; higher = more signal.
Assay [16] is described as follows: S. cerevisiae RM11-1a growth modifiers, primary screen, strain RM11-1a, OD600, basal, 24 h (AID 1177).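 Note: cultures grown under basal conditions with no added stressor; test concentration not given here.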 The settings on record: OD600, 24 h, higher = more signal, called active from +8 up or from −8 down.
Assay [17] can be described thus: E. coli acrAB mutant growth effects, primary screen, E. coli filamentation inducers, strain DRC39, OD650, 24 h (AID 1178).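 Note: growth measured as culture turbidity by optical density at 650 nm; test concentration not given here.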 The settings on record: higher = more signal, called active from +8 up or from −8 down.
A short description of assay [18]: E. coli acrAB mutant growth effects, primary screen, E. coli filamentation inducers, strain DRC39, OD650, 48 h (AID 1179).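 Note: screen aims at cell division blockers that make cells filament.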 The settings on record: E. coli DRC39 delta-acrAB growth, higher = more signal, called active from +8 up or from −8 down.
Assay [19] can be described thus: RPMI8226 myeloma cell viability, profiling panel, resazurin fluorescence, basal, 24 h, PK04 Diversity Set (AID 1180).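 Note: RPMI8826 multiple myeloma cell line at 5000 cells per well; test concentration not given here.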 The settings on record: higher = more signal.
In assay [20] the target is E3 ubiquitin-protein ligase XIAP (Homo sapiens) (UniProt P98170). In words: XIAP binders, primary screen, biophysical, small-molecule microarray, fluorescence 635 nm (AID 1181).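 Note: score merges 667 nm emission and signal to noise over triplicate slides.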 To be noted: small-molecule microarray binding, higher = more signal.

Each structure is given as a SMILES string. Where “and” joins values, the source holds several entries; their conditions need not be identical. Identical values can stand only once. Calls of active or inactive are those of the source. Unless noted, the rule behind the calls is not given here.

Chain of E3 ubiquitin-protein ligase XIAP (Homo sapiens) (P98170 whole entry, looked up): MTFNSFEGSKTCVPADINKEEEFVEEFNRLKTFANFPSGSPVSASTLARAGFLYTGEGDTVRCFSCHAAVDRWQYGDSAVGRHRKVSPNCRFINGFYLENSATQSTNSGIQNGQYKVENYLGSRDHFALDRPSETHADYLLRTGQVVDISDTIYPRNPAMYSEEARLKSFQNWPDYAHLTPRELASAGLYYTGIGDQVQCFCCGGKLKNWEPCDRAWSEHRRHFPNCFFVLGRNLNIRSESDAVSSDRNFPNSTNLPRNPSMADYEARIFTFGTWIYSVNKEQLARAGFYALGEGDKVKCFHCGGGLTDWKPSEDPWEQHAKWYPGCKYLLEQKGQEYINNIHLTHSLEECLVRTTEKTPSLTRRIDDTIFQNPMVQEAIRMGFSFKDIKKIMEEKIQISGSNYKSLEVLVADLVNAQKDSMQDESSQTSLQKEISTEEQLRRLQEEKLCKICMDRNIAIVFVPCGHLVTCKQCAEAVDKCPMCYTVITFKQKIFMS
Chain of Dihydroorotate dehydrogenase (quinone), mitochondrial (Plasmodium falciparum (isolate 3D7)) (Q08210 whole entry, looked up): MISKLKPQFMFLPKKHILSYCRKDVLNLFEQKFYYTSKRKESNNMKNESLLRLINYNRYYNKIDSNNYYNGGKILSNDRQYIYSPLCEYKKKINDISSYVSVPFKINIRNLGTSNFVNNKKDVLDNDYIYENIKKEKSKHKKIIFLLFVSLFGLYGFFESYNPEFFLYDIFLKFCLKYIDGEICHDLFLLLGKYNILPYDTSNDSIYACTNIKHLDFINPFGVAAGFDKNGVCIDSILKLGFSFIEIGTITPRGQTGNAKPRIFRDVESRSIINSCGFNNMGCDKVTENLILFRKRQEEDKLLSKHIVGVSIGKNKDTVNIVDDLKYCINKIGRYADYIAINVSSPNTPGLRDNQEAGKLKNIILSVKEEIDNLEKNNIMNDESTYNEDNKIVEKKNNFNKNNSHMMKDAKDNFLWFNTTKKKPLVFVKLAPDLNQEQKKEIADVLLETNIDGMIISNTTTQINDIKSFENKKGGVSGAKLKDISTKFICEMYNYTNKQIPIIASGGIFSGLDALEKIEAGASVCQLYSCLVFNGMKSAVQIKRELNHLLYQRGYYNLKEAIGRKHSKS

Take `C=C[C@H](C)[C@H](O)c1ccc(O)c2ccccc12`: the z-score is 0.0619 and 0.429 in [1]; 0.114 and -0.0793 in assay [2]; -0.461 and 0.756 in assay [3]; -2.53 and -2.69 in assay [4]; -0.233 and -0.17 in [5]; -1.28 and -0.0285 in assay [6]. Further, the z-score in assay [7] was -0.193 (inactive) and 1.11 (inactive); in assay [8] it was -1.01 and 0.71; in [9] it was -1.76 and 0.307; in assay [10], -0.52 (inactive) and -0.539 (inactive); in assay [11] it was 0.26 and 0.0956; in [12], -8.01 (active) and -8.42 (active). Moreover, the z-score in [13] is -0.709 (inactive) and -0.107 (inactive); in assay [15], 1.32 (inactive) and 1.45 (inactive); in [16] it was -1.6 (inactive) and -2.52 (inactive); in [17], 1.06 (inactive) and 1.82 (inactive); in assay [18], 1.31 (inactive) and 1.91 (inactive); in assay [19], -0.54 and 0.1. In addition, the composite z-score in [14] is -1.87 (inactive) and -1.49 (inactive); in [20], -0.0659 and 0.116.
On to `CCOC(=O)C[C@H]1[C@H](OC(=O)c2ccccc2-c2ccccc2)[C@@H](NC(=O)Cc2ccc(OC)cc2)c2cc(OCCCO)ccc2N1C(=O)Cc1ccc(OC)cc1`, for which the z-score in [1] is 0.615 and 0.158; in assay [2], 1.92 and 0.0868; in assay [3], -0.0677 and -0.11; in assay [4], 0.902 and -0.0317; in [5], 0.869 and -0.427; in assay [6] it was 3.07 and 0.376. For the same compound, the z-score in [7] was 0.491 (inactive) and 0.191 (inactive); in assay [8], 0.846 and -0.309; in assay [9], 1.46 and 0.00765; in [10] it was 0.615 (inactive) and 0.786 (inactive); in assay [11], 1.5 and 0.156; in assay [12] it was 0.324 (inactive) and 0.67 (inactive). For the same compound, the z-score in assay [13] was 0.783 (inactive) and 0.0875 (inactive); in [15], 0.531 (inactive); in assay [16], 0.6 (inactive) and 0.0342 (inactive); in assay [17], 1.56 (inactive) and -0.539 (inactive); in assay [18], 0.949 (inactive) and -0.39 (inactive); in [19], 0.844 and 0.125. For the same compound, the composite z-score in [14] was 1.08 (inactive) and 0.343 (inactive); in assay [20], 0.202 and -0.188.
As to `CC(C)CON=C1C[C@@H](O)[C@@H](O)[C@@H]2[C@@H]3C(=O)N(c4cccc(Oc5ccccc5)c4)C(=O)[C@@H]3CC[C@H]12`, the z-score in assay [1] was 0.259; in assay [2], 0.425; in assay [3], -0.641; in assay [4], 0.957; in assay [5], -0.0145; in assay [6] it was 1.34. For the same compound, the z-score in assay [7] is 0.461 (inactive); in assay [8] it was 0.288; in assay [9], -0.309; in assay [10], -0.0819 (inactive); in assay [11] it was 0.608; in [12] it was 0.121 (inactive). In addition, the z-score in [13] was 0.768 (inactive); in assay [15] it was 0.34 (inactive); in assay [16] it was 0.79 (inactive); in assay [17], 0.85 (inactive); in [18] it was 0.0947 (inactive); in [19], 1.33. In addition, the composite z-score is -0.564 (inactive) in assay [14] and -0.055 in assay [20].
With `CCN1C(=O)[C@H]2[C@H]3[C@H](O)[C@H](O)CC(=NOC[C@@H](O)COCc4ccco4)[C@@H]3CC[C@H]2C1=O`, the z-score in assay [1] was 0.107 and -0.737; in [2] it was -0.233 and 1.1; in assay [3], -0.417 and -0.814; in assay [4] it was 0.0026 and 0.228; in [5], -1.35 and -1.38; in assay [6], -0.48 and -0.487. Further, the z-score is -0.844 (inactive) and -0.925 (inactive) in assay [7]; 0.0424 and 0.122 in [8]; 0.104 and 0.0266 in [9]; -0.767 (inactive) and -1.14 (inactive) in assay [10]; -0.113 and -1.03 in [11]; 1.31 (inactive) and 0.252 (inactive) in [12]. For the same compound, the z-score is -0.413 (inactive) and -0.696 (inactive) in [13]; -0.601 (inactive) and -0.385 (inactive) in [15]; 0.567 (inactive) and 0.24 (inactive) in [16]; -0.357 (inactive) and -1.05 (inactive) in [17]; -0.463 (inactive) and -0.657 (inactive) in [18]; -0.575 and -0.287 in [19]. For the same compound, the composite z-score in [14] is 0.489 (inactive) and 0.529 (inactive); in assay [20] it was -0.0666 and -0.121.
For the compound `CC(CO)N1C(=O)[C@@H]2C3C(=O)OCCC=C[C@H]3OC23C=CCN(c2ccc(Cl)cc2)C(=O)[C@@H]13` (stereo not given in full), the z-score in [1] is 0.112 and -0.123; in assay [2] it was 0.194 and 0.458; in assay [3], 0.47 and 1.07; in assay [4], -0.725 and -0.182; in [5], 0.622 and -0.222; in [6], 0.242 and 0.0111. In addition, the z-score was 0.518 (inactive) and -0.689 (inactive) in assay [7]; 0.0601 and -0.811 in [8]; 0.936 and -0.274 in assay [9]; 0.189 (inactive) and 0.557 (inactive) in assay [10]; -0.445 and 0.702 in [11]; 0.604 (inactive) and -0.219 (inactive) in assay [12]. Also, the z-score in assay [13] is -0.0472 (inactive) and -0.544 (inactive); in [15] it was -0.497 (inactive) and -0.167 (inactive); in assay [16] it was 1.43 (inactive) and -0.727 (inactive); in [17], 0.519 (inactive) and -0.342 (inactive); in assay [18], 0.399 (inactive) and -0.538 (inactive); in [19], 0.23 and -0.131. The composite z-score in assay [14] was -1.16 (inactive) and -1.13 (inactive); in assay [20] it was 0.269 and -0.0172.
